Molecules are shown by their SMILES. This is part of a sample that, as a whole, favours compounds with a hit. Of some 79,000 tested, about 15% had one in any assay. Active and inactive are the calls of the source. No stated cut-off is given here; in the data, active means growth inhibition above about 70%; inactive means the rest.

Assay [1] in a line: NCI Yeast Anticancer Drug Screen. Data for the rad50 strain (AID 155).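 Further: 0% = growth of vehicle-only cultures of the same strain.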 The conditions noted are these: S. cerevisiae rad50 strain growth inhibition, hits give high values. In a few lines:
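Growth of the mutant yeast was measured after compound exposure and referenced to vehicle-treated cultures.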

A short description of assay [2]: NCI Yeast Anticancer Drug Screen. Data for the mec2-1 strain (AID 157). Particulars: S. cerevisiae mec2-1 strain, hits give high values. Summed up:
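mec2-1 yeast strain, carrying an alteration in DNA damage repair or cell cycle control, was exposed to compounds; growth inhibition was measured relative to vehicle-treated controls.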

Assay [3] in a line: NCI Yeast Anticancer Drug Screen. Data for the sgs1 mgt1 strain (AID 161).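 Further: 0% = growth of cultures given vehicle only.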 Particulars: S. cerevisiae sgs1 mgt1 strain, hits give high values. In a few lines: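 This yeast growth screen uses a strain with defined DNA-repair lesions; compound-treated growth is compared with vehicle-treated growth.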
A short description of assay [4]: NCI Yeast Anticancer Drug Screen. Data for the cln2 rad14 strain (AID 165).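 Further: 0% = growth equal to vehicle treated cultures.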 The conditions noted are these: S. cerevisiae cln2 rad14 strain, hits give high values. Summed up:
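Yeast carrying cln2 and rad14 alterations (cell cycle control and DNA damage repair) were exposed to compounds. Growth inhibition was measured against vehicle-treated controls.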

Assay [5] is described as follows: NCI Yeast Anticancer Drug Screen. Data for the bub3 strain (AID 167). The conditions noted are these: S. cerevisiae bub3 mutant strain, hits give high values. In a few lines: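 Whole-cell yeast assay. The mutant strain was incubated with compounds, and growth inhibition was determined by comparison with vehicle-treated cells.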
Assay [6] can be described thus: NCI Yeast Anticancer Drug Screen. Data for the mlh1 rad18 strain (AID 175). Particulars: S. cerevisiae mlh1 rad18 strain growth inhibition, hits give high values. Summed up: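 Growth inhibition of the yeast strain was measured after compound exposure and expressed relative to vehicle-treated controls. The strain carries defined defects in DNA damage repair.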
Setting [7] is: at 5.0 µM (retest, dose inferred, filed as 0.5).
Setting [8] is: at 50.0 µM (retest, dose inferred, filed as 5.0).

`CCNC(=O)O/N=C1/C=C2CC[C@@H]3C(CC[C@@]4(C)C3CC[C@@H]4OC(=O)NCC)[C@@]2(C)CC1` (stereo not given in full): the growth inhibition is 94% (active) in assay [1] (setting [7]); 66% (inactive) in assay [1] (setting [8]); 97.8% (active) in assay [1] (at 50.0 µM); 97% (active) in assay [2] (setting [7]); 45% (inactive) in assay [2] (setting [8]); 98.1% (active) in assay [2] (at 50.0 µM). Also, the growth inhibition in assay [3] (setting [7]) was 97% (active); in assay [3] (setting [8]) it was 72% (active); in assay [3] (at 50.0 µM), 97.5% (active); in assay [4] (setting [7]), 96% (active); in assay [4] (setting [8]), 14% (inactive); in assay [4] (at 50.0 µM), 96.2% (active). In addition, the growth inhibition is 93% (active) in assay [5] (setting [7]); 58% (inactive) in assay [5] (setting [8]); 97.2% (active) in assay [5] (at 50.0 µM); 97% (active) in assay [6] (setting [7]); 69% (inactive) in assay [6] (setting [8]); 97.5% (active) in assay [6] (at 50.0 µM).

For the compound `CC(=O)OCC1OC(OC(C)C)[CH]([Hg][S]Cc2ccccc2)C(OC(C)=O)C1OC(C)=O` (stereo not given), the growth inhibition in assay [1] (setting [7]) is 99% (active); in assay [1] (setting [8]) it was 98% (active); in assay [1] (at 50.0 µM), 54.8% (inactive); in assay [2] (setting [7]), 99% (active); in assay [2] (setting [8]), 99% (active); in assay [2] (at 50.0 µM), 57.9% (inactive). For the same compound, the growth inhibition is 94% (active) in assay [3] (setting [7]); 98% (active) in assay [3] (setting [8]); 44.6% (inactive) in assay [3] (at 50.0 µM); 37% (inactive) in assay [4] (setting [7]); 98% (active) in assay [4] (setting [8]); 96.8% (active) in assay [4] (at 50.0 µM). Further, the growth inhibition in assay [5] (setting [7]) is 99% (active); in assay [5] (setting [8]), 98% (active); in assay [5] (at 50.0 µM) it was 98.2% (active); in assay [6] (setting [7]), 99% (active); in assay [6] (setting [8]), 97% (active); in assay [6] (at 50.0 µM), 46.1% (inactive).

Consider `C[C@H](N)C(=O)N[C@@H]1[C@H]2C(=C(O)C[C@@H](O)[C@@H]2O)C(=O)O[C@]1(C)C(Cl)Cl`, for which the growth inhibition in assay [1] (setting [7]) was 18% (inactive); in assay [1] (setting [8]), 22% (inactive); in assay [1] (at 50.0 µM), 17.1% (inactive); in assay [2] (setting [7]) it was 7% (inactive); in assay [2] (setting [8]) it was 26% (inactive); in assay [2] (at 50.0 µM) it was 13.1% (inactive). In addition, the growth inhibition in assay [3] (setting [7]) was 12% (inactive); in assay [3] (setting [8]), 25% (inactive); in assay [3] (at 50.0 µM) it was 6.6% (inactive); in assay [4] (setting [7]) it was 18% (inactive); in assay [4] (setting [8]), 53% (inactive); in assay [4] (at 50.0 µM), 44.9% (inactive). Besides, the growth inhibition is 7% (inactive) in assay [5] (setting [7]); 26% (inactive) in assay [5] (setting [8]); 30.9% (inactive) in assay [5] (at 50.0 µM); 6% (inactive) in assay [6] (setting [7]); 25% (inactive) in assay [6] (setting [8]); 27.4% (inactive) in assay [6] (at 50.0 µM).

Consider `ClC1=C(Cl)C(Cl)(Cl)SS1`, for which the growth inhibition in assay [1] (setting [7]) was 100% (active); in assay [1] (setting [8]) it was 99% (active); in assay [1] (at 50.0 µM) it was 88.7% (active); in assay [2] (setting [7]) it was 100% (active); in assay [2] (setting [8]), 99% (active); in assay [2] (at 50.0 µM), 91.5% (active). Also, the growth inhibition in assay [3] (setting [7]) was 100% (active); in assay [3] (setting [8]), 99% (active); in assay [3] (at 50.0 µM), 92.1% (active); in assay [4] (setting [7]), 100% (active); in assay [4] (setting [8]), 99% (active); in assay [4] (at 50.0 µM), 91.5% (active). Also, the growth inhibition in assay [5] (setting [7]) is 100% (active); in assay [5] (setting [8]), 99% (active); in assay [5] (at 50.0 µM) it was 89.3% (active); in assay [6] (setting [7]) it was 99% (active); in assay [6] (setting [8]), 99% (active).

With `CCOP(=O)(OCC)/C(C#N)=C/c1cccc(Cl)c1`, the growth inhibition in assay [1] (setting [7]) was 1% (inactive); in assay [1] (setting [8]) it was 94% (active); in assay [1] (at 50.0 µM) it was 90.5% (active); in assay [2] (setting [7]), -1% (inactive); in assay [2] (setting [8]), 96% (active); in assay [2] (at 50.0 µM), 91.8% (active). In addition, the growth inhibition in assay [3] (setting [7]) is 5% (inactive); in assay [3] (setting [8]) it was 94% (active); in assay [3] (at 50.0 µM), 90.8% (active); in assay [4] (setting [7]), 14% (inactive); in assay [4] (setting [8]), 94% (active); in assay [4] (at 50.0 µM), 88.2% (active). For the same compound, the growth inhibition in assay [5] (setting [7]) was -6% (inactive); in assay [5] (setting [8]) it was 96% (active); in assay [5] (at 50.0 µM) it was 89.8% (active); in assay [6] (setting [7]), 6% (inactive); in assay [6] (setting [8]), 96% (active); in assay [6] (at 50.0 µM), 89.3% (active).

On to `CCCOc1ccc(/C=C/[N+](=O)[O-])cc1`, for which the growth inhibition is 11% (inactive) in assay [1] (setting [7]); 17% (inactive) in assay [1] (setting [8]); 52.3% (inactive) in assay [1] (at 50.0 µM); -1% (inactive) in assay [2] (setting [7]); 17% (inactive) in assay [2] (setting [8]); 96.3% (active) in assay [2] (at 50.0 µM). Further, the growth inhibition in assay [3] (setting [7]) was -1% (inactive); in assay [3] (setting [8]), 11% (inactive); in assay [3] (at 50.0 µM) it was 50.9% (inactive); in assay [4] (setting [7]) it was 1% (inactive); in assay [4] (setting [8]), 20% (inactive); in assay [4] (at 50.0 µM) it was 93.5% (active). Besides, the growth inhibition in assay [5] (setting [7]) is -1% (inactive); in assay [5] (setting [8]) it was 13% (inactive); in assay [5] (at 50.0 µM), 37% (inactive); in assay [6] (setting [7]), 3% (inactive); in assay [6] (setting [8]), 11% (inactive); in assay [6] (at 50.0 µM), 36% (inactive).

Consider `NC(C(=O)O)c1ccccc1Cl` (stereo not given), for which the growth inhibition in assay [1] (setting [7]) was -161% (inactive); in assay [1] (setting [8]), -142% (inactive); in assay [1] (at 50.0 µM), 21% (inactive); in assay [2] (setting [7]) it was -51% (inactive); in assay [2] (setting [8]), -48% (inactive); in assay [2] (at 50.0 µM) it was 1.65% (inactive). Also, the growth inhibition is -64% (inactive) in assay [3] (setting [7]); -57% (inactive) in assay [3] (setting [8]); -2.5% (inactive) in assay [3] (at 50.0 µM); -61% (inactive) in assay [4] (setting [7]); -56% (inactive) in assay [4] (setting [8]); 73.1% (active) in assay [4] (at 50.0 µM). For the same compound, the growth inhibition in assay [5] (setting [7]) was -68% (inactive); in assay [5] (setting [8]), -69% (inactive); in assay [5] (at 50.0 µM) it was -3.55% (inactive); in assay [6] (setting [7]) it was -147% (inactive); in assay [6] (setting [8]) it was -106% (inactive); in assay [6] (at 50.0 µM) it was 13.9% (inactive).

On to `CCCCCCCC[N+](CCCC)(CCCC)CCCC` (tested in a mixture with another compound), for which the growth inhibition in assay [1] (setting [7]) was 99% (active); in assay [1] (setting [8]) it was 99% (active); in assay [1] (at 50.0 µM) it was 99.5% (active); in assay [2] (setting [7]) it was 99% (active); in assay [2] (setting [8]), 100% (active); in assay [2] (at 50.0 µM), 99.7% (active). For the same compound, the growth inhibition in assay [3] (setting [7]) is 100% (active); in assay [3] (setting [8]), 100% (active); in assay [3] (at 50.0 µM) it was 99.5% (active); in assay [4] (setting [7]) it was 97% (active); in assay [4] (setting [8]), 99% (active); in assay [4] (at 50.0 µM), 99.5% (active). The growth inhibition in assay [5] (setting [7]) was 100% (active); in assay [5] (setting [8]), 99% (active); in assay [5] (at 50.0 µM), 99.7% (active); in assay [6] (setting [7]), 99% (active); in assay [6] (setting [8]), 99% (active); in assay [6] (at 50.0 µM), 99.3% (active).

Turning to `CCC[CH2][Pb]([Cl])([CH2]CCC)[CH2]CCC`, the growth inhibition was 99% (active) in assay [1] (setting [7]); 98% (active) in assay [1] (setting [8]); 88% (active) in assay [1] (at 50.0 µM); 100% (active) in assay [2] (setting [7]); 99% (active) in assay [2] (setting [8]); 92% (active) in assay [2] (at 50.0 µM). Further, the growth inhibition in assay [3] (setting [7]) was 100% (active); in assay [3] (setting [8]), 99% (active); in assay [3] (at 50.0 µM), 92.2% (active); in assay [4] (setting [7]), 98% (active); in assay [4] (setting [8]), 98% (active); in assay [4] (at 50.0 µM), 91.2% (active). Besides, the growth inhibition in assay [5] (setting [7]) was 100% (active); in assay [5] (setting [8]), 98% (active); in assay [5] (at 50.0 µM) it was 89.9% (active); in assay [6] (setting [7]), 99% (active); in assay [6] (setting [8]), 98% (active).

Values taken from PubChem BioAssay (NCI).
